# Screening results deposited in PubChem by National Center for Advancing Translational Sciences (NCATS).
# HP1b chromo inh – blocks HP1-beta chromodomain binding to methylated histone tails. P83916. AlphaScreen HP1-beta / biotin-H3K9me3 peptide binding. Potency, µM (top dose mostly 114 µM), hits mostly inhibitors. hit rate 0.56% among 390,000. AID 540317; further: nearly all actives have a fitted effect of over 70% in size
#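 Compound inhibition of the preformed complex between 50 nM HP1-beta and 50 nM biotinylated H3K9me3 peptide was read by AlphaScreen. Buffer was PBS pH 7.4 with 0.01% Tween-20. Incubations ran 30 min at room temperature, with 10 ug/mL donor/acceptor beads.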
# L3MBTL1 inh – blocks human L3MBTL1; Q9Y468; AlphaScreen L3MBTL1–H3K9me1 peptide binding; Potency, µM (titrated, usually from 57.1 µM), actives largely listed as inhibitors; hit rate 0.66% among 230,000; further: nearly all actives have a fitted effect of over 60% in size
#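 Read-out is AlphaScreen signal from streptavidin donor and nickel chelate acceptor beads (10 ug/mL final each) bridging L3MBTL1 (50 nM) and biotinylated K9-monomethylated H3(1-15) peptide (75 nM), after 30 min compound exposure at room temperature.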
# Sfp PPTase inh – blocks B. subtilis Sfp PPTase activity; Biochemical Sfp PPTase activity, qHTS; Potency, µM, actives largely listed as inhibitors; hit rate 3.5% among 310,000; AID 1490;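 further: the enzyme is Sfp with the accession as filed and its product quenches rhodamine fluorescence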
#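 Fluorescence-quenching assay with 15 nM Sfp, 5 uM rhodamine-CoA and 12.5 uM BHQ-2-labelled ybbR peptide in pH 7.6 Hepes/MgCl2 buffer. Enzyme was pre-incubated with compound for 15 min at room temperature. Rate was taken from the 30-min fluorescence change (525/598 nm).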
# G9a inh – blocks human histone lysine methyltransferase G9a; Q96KQ7; Potency, µM (highest dose often 102 µM), hits mostly inhibitors; G9a H3K9 monomethylation, AlphaScreen, 2 h; hit rate 8.8% among 350,000; further: nearly all actives have a fitted effect of over 75% in size
#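 Using a bead-based AlphaScreen, monomethylated H3K9 product from 2 h room-temperature reactions (G9a 20 nM, peptide 500 nM, SAM 20 uM) was detected with 0.5 ug/mL rabbit anti-H3K9me1 antibody.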
# JMJD2A Tudor – inhibitors of human JMJD2A Tudor domain; hit rate 4.4% among 390,000; Potency, µM (top dose mostly 114 µM), most hits filed as inhibitors; AlphaScreen JMJD2A-Tudor / H3K4me3 peptide binding; AID 504339; further: nearly all actives have a fitted effect of over 50% in size
# BAZ2B inh – inhibitors of human BAZ2B bromodomain. Q9UIF8. AlphaScreen BAZ2B-H3K14Ac peptide displacement. Potency, µM (top dose mostly 114 µM), actives largely listed as inhibitors. hit rate 4.4% among 360,000; further: nearly all actives have a fitted effect of over 60% in size
# Target sequence (Q9UIF8 whole entry, looked up): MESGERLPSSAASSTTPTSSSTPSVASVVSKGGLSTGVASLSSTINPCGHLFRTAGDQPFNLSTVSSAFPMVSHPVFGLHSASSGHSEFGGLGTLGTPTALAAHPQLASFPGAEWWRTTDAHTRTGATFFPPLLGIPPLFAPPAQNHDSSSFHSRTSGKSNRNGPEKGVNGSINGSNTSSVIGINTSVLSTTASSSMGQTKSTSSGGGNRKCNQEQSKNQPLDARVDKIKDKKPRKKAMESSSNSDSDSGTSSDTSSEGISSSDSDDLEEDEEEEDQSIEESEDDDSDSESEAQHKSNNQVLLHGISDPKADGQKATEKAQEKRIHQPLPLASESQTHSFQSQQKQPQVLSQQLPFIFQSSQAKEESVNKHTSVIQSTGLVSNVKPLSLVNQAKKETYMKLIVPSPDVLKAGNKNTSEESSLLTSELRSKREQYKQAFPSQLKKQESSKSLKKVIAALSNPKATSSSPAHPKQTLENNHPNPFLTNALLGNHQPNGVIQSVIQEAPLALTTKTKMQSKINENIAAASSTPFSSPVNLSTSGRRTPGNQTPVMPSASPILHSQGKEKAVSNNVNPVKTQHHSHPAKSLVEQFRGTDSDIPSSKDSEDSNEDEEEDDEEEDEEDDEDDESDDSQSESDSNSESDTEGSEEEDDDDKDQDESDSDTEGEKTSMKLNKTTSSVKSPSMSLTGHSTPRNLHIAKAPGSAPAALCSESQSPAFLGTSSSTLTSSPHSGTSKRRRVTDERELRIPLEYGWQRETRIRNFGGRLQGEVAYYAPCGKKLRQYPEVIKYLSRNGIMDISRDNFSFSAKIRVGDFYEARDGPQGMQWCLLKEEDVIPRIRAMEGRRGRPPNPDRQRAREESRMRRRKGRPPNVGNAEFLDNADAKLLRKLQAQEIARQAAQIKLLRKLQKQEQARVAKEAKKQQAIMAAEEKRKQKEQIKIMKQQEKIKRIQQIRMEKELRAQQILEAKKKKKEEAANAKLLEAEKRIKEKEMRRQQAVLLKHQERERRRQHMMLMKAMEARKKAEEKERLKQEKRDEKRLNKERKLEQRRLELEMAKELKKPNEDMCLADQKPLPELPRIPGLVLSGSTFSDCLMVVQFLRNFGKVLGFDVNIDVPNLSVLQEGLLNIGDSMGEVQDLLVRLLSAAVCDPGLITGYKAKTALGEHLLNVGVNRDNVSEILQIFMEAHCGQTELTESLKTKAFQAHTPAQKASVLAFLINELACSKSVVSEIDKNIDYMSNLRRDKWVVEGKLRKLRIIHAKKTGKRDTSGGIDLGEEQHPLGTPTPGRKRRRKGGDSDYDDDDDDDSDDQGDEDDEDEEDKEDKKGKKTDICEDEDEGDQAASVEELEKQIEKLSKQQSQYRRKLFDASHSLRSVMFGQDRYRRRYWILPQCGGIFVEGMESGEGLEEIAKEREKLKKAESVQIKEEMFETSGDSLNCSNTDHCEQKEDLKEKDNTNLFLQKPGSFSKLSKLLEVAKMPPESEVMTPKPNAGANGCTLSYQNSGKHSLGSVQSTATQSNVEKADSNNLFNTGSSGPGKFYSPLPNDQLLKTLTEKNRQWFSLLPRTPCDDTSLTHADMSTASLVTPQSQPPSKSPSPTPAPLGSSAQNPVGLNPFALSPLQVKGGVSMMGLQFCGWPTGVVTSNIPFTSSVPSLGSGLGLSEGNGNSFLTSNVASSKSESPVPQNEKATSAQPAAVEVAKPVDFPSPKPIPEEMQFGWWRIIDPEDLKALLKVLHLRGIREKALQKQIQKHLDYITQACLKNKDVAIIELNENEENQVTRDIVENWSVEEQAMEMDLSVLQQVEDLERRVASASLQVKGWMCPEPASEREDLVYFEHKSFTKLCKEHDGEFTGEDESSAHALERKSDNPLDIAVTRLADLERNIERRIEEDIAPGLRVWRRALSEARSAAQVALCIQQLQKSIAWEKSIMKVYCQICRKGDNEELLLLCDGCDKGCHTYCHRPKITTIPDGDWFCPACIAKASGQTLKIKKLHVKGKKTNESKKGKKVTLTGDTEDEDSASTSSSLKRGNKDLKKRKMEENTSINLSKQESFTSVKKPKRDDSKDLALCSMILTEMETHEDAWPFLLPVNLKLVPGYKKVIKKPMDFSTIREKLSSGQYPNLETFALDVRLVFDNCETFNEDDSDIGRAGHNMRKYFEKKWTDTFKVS
#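 BAZ2B 50 nM plus b-H3(5-23)K14Ac 50 nM, PBS pH 7.4/0.01% Tween-20, 30 min RT; compound added (max 110 uM), 30 min RT; streptavidin donor/Ni-chelate acceptor beads 10 ug/mL final, 20 min dark; AlphaScreen read.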
# Hits are given with their value; – = inactive; ? = inconclusive; · = no result given; ! = not confirmed by another sample; [ ] = dose if it differs, or a comment. This is a sample that favours compounds with a hit; in the whole collection about 12% have one here. The call rests on the fitted dose curve; in most records, active means well fitted curve in the direction sought with a large enough effect; inconclusive means small, poorly fitted or top-dose-only effect, or another doubt; inactive means no such curve, though single readings can be large; an effect the other way counts as inactive or inconclusive.
SMILES,HP1b chromo inh,L3MBTL1 inh,Sfp PPTase inh,G9a inh,JMJD2A Tudor,BAZ2B inh
O=C(CCCSc1nc2ccccc2[nH]1)N1CCN(c2ccccc2)CC1,–,–,–,45µM,–,–
Nc1cccc(NC(=O)c2cccs2)c1,–,–,–,–,–,–
O=C(Cn1cc(CNC(=O)c2ccccc2)nn1)Nc1cc(C(F)(F)F)ccc1Cl,·,·,·,·,–,·
O=[N+]([O-])c1cc(C(F)(F)F)cc([N+](=O)[O-])c1NCCNC(=S)Nc1cccc(F)c1,–,?,–,?,40µM,18µM
CC(=O)c1ccc(N2CCN(C(=O)Nc3cn(CC(C)C)c(=O)c4ccccc34)CC2)cc1,–,·,·,?,–,–
O=[N+]([O-])c1ccc(O)c(C=Nc2ccc3oc(Cc4ccc(Cl)cc4)nc3c2)c1,·,–,28µM,28µM,·,?
Cc1ccc(NC(=O)c2cc(N3C(=O)CCC3=O)ccc2N2CCOCC2)cc1,–,?,–,–,–,–
CCCC(O)(CCN1CCCCC1)c1ccc(OCC)cc1 (centres undefined),·,–,–,–,–,–
O=C(O)c1cnccn1,?,–,?,8.9µM,25µM,45µM
CCN1CCN(c2ccc(S(=O)(=O)N3CCOCC3)cc2NC(=O)c2ccccc2SC)CC1,–,–,·,32µM,–,–
COc1ccc2[nH]c(=O)c(CN(C(C)=O)C3CCCCC3)cc2c1,–,–,–,–,–,–
O=C(COC(=O)c1ccc2ncsc2c1)NC(=O)NCc1ccccc1,–,·,–,–,–,–
CC1(C)Cc2ccccc2-c2n[nH]c(=S)n21,–,–,45µM,13µM,3.2µM,–
CCOC(=O)CSc1nc2ccc(NC(=O)c3ccc(C)cc3)cc2s1,–,·,·,–,–,–
COc1cccc(/C=N/Nc2ccnc(=O)[nH]2)c1O,–,·,–,–,?,50µM
CSCCC(=O)Nc1nc(-c2ccccn2)cs1,–,·,–,8.9µM,89µM,20µM
CC1=NN(c2ccc(Cl)cc2)C(=O)/C1=C\c1cccn1-c1ccc(S(N)(=O)=O)cc1,?,?,–,10µM,22µM,10µM
CCSc1nc2ccccc2n1C(=O)/C=C\c1ccc(OC)c(OC)c1,–,–,50.1µM,–[12.7 µM],–,–
O=C(NCC1CCCN1S(=O)(=O)c1cccs1)c1ccc(Cl)cc1 (centres undefined),–,–,·,–,–,–
CCOC(=O)Nc1ccc(N2CCOCC2)c(S(=O)(=O)Nc2ccc(Cl)cc2)c1,–,–,·,·,–,·
CCc1nnc(NC(=O)c2ccc(S(=O)(=O)N3CCCC(C)C3)cc2)o1 (centres undefined),–,·,–,–,–,89.1µM
Cc1ccc(CN2CCCn3nc(C(=O)NCc4ccc(N(C)C)cc4)cc3C2=O)cc1,–,·,·,14.1µM,?,?
COc1cc(C2C(C(=O)c3ccc(C)o3)=C(O)C(=O)N2c2cc(C)on2)cc(Br)c1O (centres undefined),–,–[11.4 µM],–,?,–,–
COc1ccccc1N1CC=C(c2cccc([N+](=O)[O-])c2)NC1=O,–,–,–,39.8µM,–,–
O=c1oc2cc([N+](=O)[O-])ccc2nc1/C=C(O)/C=C/c1ccccc1,·,·,50.1µM,35.5µM,·,50.1µM
SMILES,HP1b chromo inh,L3MBTL1 inh,Sfp PPTase inh,G9a inh,JMJD2A Tudor,BAZ2B inh
COCCNC(=O)c1cn(C(C)c2ccccc2F)nn1 (centres undefined),–,·,–,–[12.7 µM],–,–
CC(=O)NC(c1cccc([N+](=O)[O-])c1)c1ccc2cccnc2c1O (centres undefined),–,–,–,·,32µM,–
O=C(Nc1ccc(Nc2ccccc2)cc1)c1ccc(Cl)cc1,–,·,·,·,–,·
COC(=O)c1ccc(OCC(O)Cn2cnc3cc(C)c(C)cc32)cc1 (centres undefined),–,·,·,–,?,–
CCN(CC)c1ccc(S(=O)(=O)N2CCOCC2)cc1NC(=O)CNCc1ccccc1,?,–,35µM,?,89µM,50µM
COC(=O)c1sccc1S(=O)(=O)N(CC(=O)Nc1ccccc1)c1ccccc1,–,·,·,–,–,–
COCCCn1cn[nH]c1=S,–,·,?,?,?,–
c1ccc(CNc2ccc3c(c2)ncn3C2CCCCC2)nc1,–,?,–,7.9µM,25µM,20µM
C#CCOCCOCCOCCNc1nc(N2CCOCC2)nc(N2CCN(C(=O)[C@H](C)n3cc(CCC(=O)O)nn3)CC2)n1,–,·,·,·,–,·
O=C(O)c1cc(N/N=C/c2ccc3c(c2)OCO3)ccc1Cl,–,–,–,50µM,–,?
CCOc1ccc(C2=Nn3c(nnc3-c3ccco3)SC2)cc1,–,–,–,–,–,–
Cc1[nH]c(C)c(C(=O)/C=C/c2ccc([N+](=O)[O-])cc2)c1C,–,–,–,?,–,–
CC(=O)Nc1nc(CC(C)C)cc(-c2ccco2)c1C#N,–,·,–,15.8µM,–,–
CCOC(=O)c1sc(N)c(C(=O)Nc2ccccc2)c1C,?,–,20µM,10µM,–,–
COc1cccc(C(=O)Nc2cccc(-c3ccc(N4CCOCC4)nn3)c2)c1OC,–,–,·,–,–,–
CCOC(=O)C(C)Oc1cccc2c(=O)n(CC(=O)NCc3ccc(F)cc3)ccc12 (centres undefined),–,·,–,–,–,–
COc1ccccc1CN1C[C@@H]2C[C@@H](c3[nH]c4c(C)cccc4c3C)N3CCC[C@@]23C1=O,–,–,–,45µM,–,?
Nc1nnc(-c2ccc(Cl)c(Cl)c2)s1,–,?,–,45µM,–,–
Cn1cc(/C=N/NC(N)=S)c2ccccc21,–,–,–,–,–,–
COC(=O)c1ccccc1NC(=O)COC(=O)/C=C/c1ccco1,–,–,–,50µM,–,?
CCOCCCNCc1cc(Cl)ccc1OCC,–,–,–,?,–,–
O=C(Nc1cccc(F)c1)C1CCN(c2nc3ccccc3[nH]2)CC1,–,·,·,–,–,–
COc1cc(C)c(NC(=S)Nc2ccc(C)c(Cl)c2)cc1OC,?,–,–,?,–,–
O=C(Nc1ccccc1N1CCOCC1)c1cc(Br)c(Br)s1,–,–,–,–,–,–
C=CCn1c(CSCc2ccccc2)nnc1SCC(=O)N1CCN(c2ccccc2)CC1,–,?,?,25.1µM,–,–
COc1ccc(C(=O)N(Cc2ccccc2)Cc2cccs2)c(O)c1,·,·,·,·,–,·
Cc1cc(NC(=O)c2cccn2-c2nnc(N3CCCCC3)s2)ccc1Br,–,·,·,–,?,71µM
Cn1c(/N=C/c2cccs2)nc2ccccc21,–,–,–,–[12.7 µM],–,–
Cn1nnnc1Sc1ncnc2scc(-c3cccc4c3sc3ccccc34)c12,–,–,·,·,39.8µM!,·
